The full ranking holds about 33,000 sequences; the median of “e-score” is about -0.053, and the highest 2% start at about 0.38. This excerpt belongs to a sample that is enriched for the highest values.

The assay deals with T1, SIX1 homeodomain (reference allele) (human, UniProt Q15475 108-198).
T1 sequence: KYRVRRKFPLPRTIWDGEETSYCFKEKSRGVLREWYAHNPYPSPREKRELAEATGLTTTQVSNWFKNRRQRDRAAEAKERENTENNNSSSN
As to the kind of experiment: universal protein binding microarray; Universal all-10-mer PBM (8x60K, AMADID 030236), 300 nM GST-tagged protein, Alexa Fluor 488 anti-GST; buffer, salt, pH and temperature not stated (as in Berger); high values mean tight binding. Particulars: protein: ivt; tags: N-terminal GST; dsDNA, one strand shown. The procedure, abridged:
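Homeodomains carrying a GST tag were produced by in vitro transcription/translation, then quantified by anti-GST western blot against a recombinant GST standard curve. Duplicate applications at 300 nM final concentration were made to universal 'all 10-mer' protein binding microarrays in 8×60K format. The Universal PBM Analysis Suite was used to express binding as 8-mer E-scores.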
As to CCTCGAGG, the binding signal was 0.197 ± 0.043 E-score. Regarding CTATCGAA, the binding signal amounted to 0.228 ± 0.0495 E-score. The result for ATACGACG reads 0.191 ± 0.00652 E-score; that for GTATGAGA, 0.167 ± 0.0275 E-score. As for CCGGGAGA, the binding signal amounted to 0.177 ± 0.081 E-score. The result for ATCCGGAA reads 0.295 ± 0.0493 E-score; that for ATATAACG, 0.2329 ± 0.00214 E-score; that for AGGTAGAT, 0.2625 ± 0.00214 E-score.

Take ATACGCTG: the binding signal was found to be 0.268 ± 0.0386 E-score. Under GATCCTTA stands 0.342 ± 0.021 E-score; under TAATACCA, 0.37 ± 0.0315 E-score; under ATGTATAA, 0.154 ± 0.0486 E-score. Turning to GACACCGA, the binding signal came out at 0.383 ± 0.0167 E-score. Under CCGGATAG stands 0.361 ± 0.0142 E-score; under ACCCCCCG, 0.168 ± 0.0136 E-score; under CGATCGCA, 0.284 ± 0.0349 E-score. As to CGAGACGA, the binding signal amounted to 0.156 ± 0.029 E-score. Take CAGATCGA: the binding signal turned out to be 0.277 ± 0.0349 E-score. The result for GGTATAAC reads 0.301 ± 0.0179 E-score.

For CGCGACAC, the binding signal is 0.254 ± 0.0327 E-score.

As for AGGATATG, the binding signal was 0.421 ± 0.00759 E-score. Under CGATACAA stands 0.288 ± 0.0425 E-score; under CAATACGA, 0.207 ± 0.026 E-score; under GTATATGA, 0.225 ± 0.0139 E-score. Under AGTGAGCC stands 0.225 ± 0.0456 E-score. GTATAGTA: the binding signal worked out at 0.285 ± 0.0663 E-score. Consider ATGATACA, for which the binding signal was 0.449 ± 0.0144 E-score. Under AGGGGGAT stands 0.376 ± 0.0175 E-score; under GGTGATAA, 0.154 ± 0.0176 E-score.

In the case of AAGGTATC, the binding signal was 0.472 ± 0.0103 E-score. The result for CCCGGATA reads 0.424 ± 0.0139 E-score. The result for ACACCGGC reads 0.28 ± 0.0468 E-score; that for CATGACAC, 0.35 ± 0.0169 E-score. The result for CAGTTATC reads 0.176 ± 0.0291 E-score.

Take GATCGGGA: the binding signal is 0.314 ± 0.0357 E-score.

Take ATATTTGA: the binding signal is 0.173 ± 0.0606 E-score.

For the sequence CGATATCA, the binding signal was found to be 0.444 ± 0.0437 E-score. The result for CAGATCTG reads 0.216 ± 0.124 E-score. Under CCCCGATC stands 0.346 ± 0.0685 E-score; under TCTCACCA, 0.259 ± 0.00728 E-score. Under ATCCCGAG stands 0.257 ± 0.025 E-score; under AGACGTAT, 0.319 ± 0.0844 E-score; under AATCGGAT, 0.253 ± 0.0252 E-score.

With ACGGATTC, the binding signal is 0.187 ± 0.0297 E-score. The result for ATGGATCC reads 0.362 ± 0.0547 E-score.

Regarding AATACCAA, the binding signal came to 0.278 ± 0.0235 E-score. The result for ATGATCGC reads 0.265 ± 0.0383 E-score; that for TATCGTGA, 0.279 ± 0.00354 E-score.

Regarding TACGTGGA, the binding signal amounted to 0.195 ± 0.113 E-score.

With ATCGTATC, the binding signal came out at 0.441 ± 0.0183 E-score. Take ACCCGATC: the binding signal came to 0.372 ± 0.0497 E-score.

As for GATCAGGA, the binding signal was 0.339 ± 0.0411 E-score. The result for ATTATCCC reads 0.274 ± 0.0711 E-score; that for AATTGTAT, 0.162 ± 0.0456 E-score. Consider AGATACGG, for which the binding signal was found to be 0.401 ± 0.00895 E-score.

As for ATATCCAA, the binding signal amounted to 0.358 ± 0.01 E-score. Under ATCGATAC stands 0.446 ± 0.0107 E-score; under CTCATACC, 0.171 ± 0.00583 E-score; under ATCTGTCC, 0.29 ± 0.0606 E-score. Take CGTCTCAA: the binding signal came to 0.286 ± 0.0622 E-score. Regarding AACCGGAT, the binding signal was determined as 0.316 ± 0.00955 E-score.

Regarding GAGTAGAC, the binding signal turned out to be 0.214 ± 0.0128 E-score. Under AATACTCG stands 0.165 ± 0.0216 E-score.

Consider ACAGATAC, for which the binding signal amounted to 0.341 ± 0.00624 E-score. Under ACACCGAC stands 0.256 ± 0.0314 E-score. Under GGTGTCTA stands 0.35 ± 0.0308 E-score; under AACCGATA, 0.41 ± 0.00758 E-score; under AGCCGATC, 0.329 ± 0.0103 E-score. Under ATCCCGAC stands 0.238 ± 0.0448 E-score; under GATAGGGA, 0.376 ± 0.00884 E-score.

Turning to TCACCCGA, the binding signal worked out at 0.157 ± 0.0682 E-score. The result for AATACTCT reads 0.257 ± 0.089 E-score; that for ATGTATAC, 0.325 ± 0.0321 E-score. Under GATTATAC stands 0.34 ± 0.0371 E-score. For GGTGTCGA, the binding signal was determined as 0.408 ± 0.0576 E-score. Under ATGTATGA stands 0.261 ± 0.0176 E-score. The result for ATATCAAC reads 0.418 ± 0.0449 E-score. The result for CGTAGATA reads 0.23 ± 0.0417 E-score; that for ATCTAGCC, 0.18 ± 0.0214 E-score; that for CGGTGTCA, 0.471 ± 0.00725 E-score.

With ATCAGCCA, the binding signal is 0.237 ± 0.00617 E-score. Under CATCCTCC stands 0.153 ± 0.0426 E-score; under GATATAGA, 0.318 ± 0.034 E-score. The result for GCATACGA reads 0.157 ± 0.0596 E-score; that for GCGGGATA, 0.3486 ± 0.00158 E-score; that for CGGATTAC, 0.299 ± 0.00435 E-score.

For the sequence GTATATTA, the binding signal turned out to be 0.267 ± 0.0332 E-score. The result for ACCTGCTA reads 0.2283 ± 0.000693 E-score. ATCATGCG: the binding signal is 0.24 ± 0.02 E-score. The result for CAGATATC reads 0.456 ± 0.0169 E-score. Under CGATAGTA stands 0.263 ± 0.0297 E-score; under GTATAAAC, 0.185 ± 0.0191 E-score; under GCATATCC, 0.391 ± 0.00731 E-score. As for CCGGGTAG, the binding signal came out at 0.162 ± 0.0432 E-score.

In the case of AACGATAT, the binding signal was found to be 0.408 ± 0.0444 E-score.

Regarding TACTCGAA, the binding signal was 0.152 ± 0.00667 E-score. The result for ATACGTGC reads 0.358 ± 0.0375 E-score; that for GATCCACC, 0.394 ± 0.0435 E-score. The result for GATTAATA reads 0.301 ± 0.0732 E-score.

As to ATCATCTC, the binding signal came out at 0.371 ± 0.00868 E-score. The result for ACATGATC reads 0.279 ± 0.0144 E-score; that for GATAGTCA, 0.189 ± 0.0298 E-score; that for ATTATATC, 0.329 ± 0.0838 E-score. Regarding GAGCTGGA, the binding signal was 0.177 ± 0.0153 E-score.

As for TAGCGATA, the binding signal worked out at 0.3796 ± 0.0024 E-score. Under AGATAGTA stands 0.24 ± 0.0305 E-score; under ATTAATCC, 0.316 ± 0.089 E-score. The result for TACGGATA reads 0.401 ± 0.0137 E-score; that for GCGATCAC, 0.354 ± 0.0376 E-score; that for ATATCGAA, 0.393 ± 0.0367 E-score. Under AGTTAATC stands 0.182 ± 0.0377 E-score; under GATACCTA, 0.472 ± 0.0087 E-score; under AGATCATG, 0.295 ± 0.0208 E-score. In the case of ATCGGGTC, the binding signal came out at 0.285 ± 0.0351 E-score.

As to GAGTAATA, the binding signal amounted to 0.204 ± 0.00279 E-score. ACTTACCG: the binding signal amounted to 0.152 ± 0.00235 E-score. Under AGATATGA stands 0.291 ± 0.0439 E-score; under AGTGTCAC, 0.253 ± 0.0143 E-score; under ATGATCAG, 0.229 ± 0.031 E-score.

As for CAGATCAA, the binding signal worked out at 0.298 ± 0.00526 E-score. Consider ACATATGA, for which the binding signal is 0.166 ± 0.0311 E-score. Under ATATCGAC stands 0.379 ± 0.00832 E-score.

CAATCCCA: the binding signal stood at 0.177 ± 0.00991 E-score. Under ATTGGATC stands 0.365 ± 0.0365 E-score.

As for AGTAAGAT, the binding signal was determined as 0.191 ± 0.00535 E-score. CTCCTATC: the binding signal was 0.2712 ± 0.00126 E-score. The result for CCATATAC reads 0.29 ± 0.00643 E-score; that for CCAACACC, 0.291 ± 0.0364 E-score; that for ACACCAGC, 0.211 ± 0.0357 E-score. In the case of GGATCACC, the binding signal was determined as 0.438 ± 0.0243 E-score. The result for TATCCAAA reads 0.297 ± 0.0104 E-score; that for CAAGTATC, 0.378 ± 0.0659 E-score. The result for ATTGAGAC reads 0.212 ± 0.0411 E-score; that for TAATAATA, 0.225 ± 0.0789 E-score. Turning to ACTCGTAT, the binding signal amounted to 0.205 ± 0.0218 E-score.

With ATCTGATA, the binding signal came out at 0.446 ± 0.0144 E-score. Take ATCCCCTA: the binding signal came out at 0.374 ± 0.0124 E-score. Under CTATCAAG stands 0.155 ± 0.0723 E-score; under ATACCACG, 0.291 ± 0.0123 E-score; under CTATCTCA, 0.256 ± 0.0685 E-score.

Regarding TACACTGA, the binding signal amounted to 0.178 ± 0.0145 E-score. Under GATCTCGC stands 0.254 ± 0.0311 E-score; under AATATATC, 0.343 ± 0.0593 E-score. The result for GAGTATTA reads 0.261 ± 0.103 E-score. The result for AGATACCT reads 0.42 ± 0.0259 E-score; that for ATTCAATA, 0.161 ± 0.0419 E-score.

Take AGGCGTAT: the binding signal was found to be 0.318 ± 0.00622 E-score. With ATACACCG, the binding signal came to 0.398 ± 0.0351 E-score. Under CGGGATAG stands 0.268 ± 0.0112 E-score; under GATACGAC, 0.382 ± 0.0127 E-score; under ATCAGGGC, 0.178 ± 0.0395 E-score.

On to AGATCACG, for which the binding signal was found to be 0.306 ± 0.0143 E-score. Consider CTTATATC, for which the binding signal was 0.292 ± 0.0136 E-score. For the sequence AAATATCA, the binding signal stood at 0.224 ± 0.158 E-score.

On to GATCATTA, for which the binding signal stood at 0.348 ± 0.0458 E-score. Under GCAATATA stands 0.16 ± 0.0581 E-score. The result for CGCTATAC reads 0.254 ± 0.0251 E-score; that for CGTATCAC, 0.484 ± 0.00135 E-score; that for GGTGTCAA, 0.45408 ± 0.000177 E-score. The result for ACCCGGCT reads 0.22 ± 0.0443 E-score; that for CATCATAC, 0.151 ± 0.0343 E-score. With CAATATCG, the binding signal was 0.296 ± 0.0508 E-score. Under ACACCTTC stands 0.219 ± 0.032 E-score; under AATATGGT, 0.177 ± 0.105 E-score.

For the sequence GGGTGTCA, the binding signal worked out at 0.4698 ± 0.00156 E-score.

On to TATCTCCA, for which the binding signal came out at 0.282 ± 0.0362 E-score. Under CATATCAA stands 0.452 ± 0.0378 E-score; under ATGATATA, 0.414 ± 0.0235 E-score; under AATGTGAT, 0.178 ± 0.0316 E-score. Under CCGGGATC stands 0.375 ± 0.0348 E-score; under TAGGATAA, 0.21 ± 0.0705 E-score. The result for ATACTGAA reads 0.173 ± 0.0413 E-score; that for CCGATCGA, 0.264 ± 0.0353 E-score.

The values are drawn from PMC10668032, “Altered binding affinity of SIX1-Q177R correlates with enhanced WNT5A and WNT pathway effector expression in Wilms tumor”.
